According to ChEMBL document CHEMBL2218924, “A broad activity screen in support of a chemogenomic map for kinase signalling research and drug discovery” (Biochem J, 2013):

Experiments:
[1] = target: Homeodomain-interacting protein kinase 3 (Homo sapiens) (UniProt Q9H422); conditions: at 10 µM
[2] = target: T1, Serine/threonine-protein kinase haspin (Homo sapiens) (UniProt Q8TF76); conditions: at 1 µM
T1 sequence (whole entry): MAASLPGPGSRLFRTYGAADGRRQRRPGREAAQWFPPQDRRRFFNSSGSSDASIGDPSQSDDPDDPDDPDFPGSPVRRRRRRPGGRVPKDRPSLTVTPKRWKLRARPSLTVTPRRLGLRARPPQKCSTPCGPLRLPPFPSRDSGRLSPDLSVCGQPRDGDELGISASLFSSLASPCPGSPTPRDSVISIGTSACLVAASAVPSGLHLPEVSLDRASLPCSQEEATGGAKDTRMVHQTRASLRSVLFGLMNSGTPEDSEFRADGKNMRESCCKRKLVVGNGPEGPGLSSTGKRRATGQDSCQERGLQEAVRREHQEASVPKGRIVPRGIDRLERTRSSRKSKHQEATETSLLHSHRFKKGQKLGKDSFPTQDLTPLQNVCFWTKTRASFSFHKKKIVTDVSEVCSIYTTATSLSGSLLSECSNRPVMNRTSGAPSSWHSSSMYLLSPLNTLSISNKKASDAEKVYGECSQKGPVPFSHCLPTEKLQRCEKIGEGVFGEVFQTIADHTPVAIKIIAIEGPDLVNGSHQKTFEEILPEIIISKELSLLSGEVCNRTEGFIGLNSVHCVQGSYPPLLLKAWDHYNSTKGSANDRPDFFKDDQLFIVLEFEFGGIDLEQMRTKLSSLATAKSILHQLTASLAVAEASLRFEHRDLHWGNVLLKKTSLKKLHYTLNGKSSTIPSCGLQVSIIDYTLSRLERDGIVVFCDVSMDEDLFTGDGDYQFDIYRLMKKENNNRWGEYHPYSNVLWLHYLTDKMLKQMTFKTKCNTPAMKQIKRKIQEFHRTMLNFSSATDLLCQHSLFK

[3] = target: T1, Serine/threonine-protein kinase haspin (Homo sapiens); conditions: at 10 µM
[4] = target: Tyrosine-protein kinase HCK (Homo sapiens) (UniProt P08631); conditions: at 1 µM
Sequence of Tyrosine-protein kinase HCK (Homo sapiens) (P08631 2-526 limits assumed): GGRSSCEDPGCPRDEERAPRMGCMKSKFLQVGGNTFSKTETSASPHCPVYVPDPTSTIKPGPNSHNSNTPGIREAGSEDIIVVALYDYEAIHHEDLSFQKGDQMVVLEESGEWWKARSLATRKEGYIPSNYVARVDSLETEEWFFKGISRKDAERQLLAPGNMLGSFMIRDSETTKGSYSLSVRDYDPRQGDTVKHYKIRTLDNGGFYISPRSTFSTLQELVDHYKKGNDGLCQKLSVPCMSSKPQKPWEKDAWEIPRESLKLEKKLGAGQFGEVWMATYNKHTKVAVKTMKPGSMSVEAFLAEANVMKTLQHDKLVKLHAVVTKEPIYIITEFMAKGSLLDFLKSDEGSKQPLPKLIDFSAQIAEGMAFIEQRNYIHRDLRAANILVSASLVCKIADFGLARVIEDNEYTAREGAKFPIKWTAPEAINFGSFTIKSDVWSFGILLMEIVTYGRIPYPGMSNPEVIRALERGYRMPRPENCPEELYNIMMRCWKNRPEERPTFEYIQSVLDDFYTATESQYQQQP

[5] = target: Tyrosine-protein kinase HCK (Homo sapiens) (UniProt P08631); conditions: at 10 µM
[6] = target: Tyrosine-protein kinase HCK (Homo sapiens) (UniProt P08631); conditions: at 1 µM; remark: listed apart in the source
[7] = target: Tyrosine-protein kinase HCK (Homo sapiens) (UniProt P08631); conditions: at 10 µM; remark: listed apart in the source
[8] = target: Insulin-like growth factor 1 receptor (Homo sapiens) (UniProt P08069); conditions: at 1 µM
Sequence of Insulin-like growth factor 1 receptor (Homo sapiens) (P08069 31-736 limits assumed): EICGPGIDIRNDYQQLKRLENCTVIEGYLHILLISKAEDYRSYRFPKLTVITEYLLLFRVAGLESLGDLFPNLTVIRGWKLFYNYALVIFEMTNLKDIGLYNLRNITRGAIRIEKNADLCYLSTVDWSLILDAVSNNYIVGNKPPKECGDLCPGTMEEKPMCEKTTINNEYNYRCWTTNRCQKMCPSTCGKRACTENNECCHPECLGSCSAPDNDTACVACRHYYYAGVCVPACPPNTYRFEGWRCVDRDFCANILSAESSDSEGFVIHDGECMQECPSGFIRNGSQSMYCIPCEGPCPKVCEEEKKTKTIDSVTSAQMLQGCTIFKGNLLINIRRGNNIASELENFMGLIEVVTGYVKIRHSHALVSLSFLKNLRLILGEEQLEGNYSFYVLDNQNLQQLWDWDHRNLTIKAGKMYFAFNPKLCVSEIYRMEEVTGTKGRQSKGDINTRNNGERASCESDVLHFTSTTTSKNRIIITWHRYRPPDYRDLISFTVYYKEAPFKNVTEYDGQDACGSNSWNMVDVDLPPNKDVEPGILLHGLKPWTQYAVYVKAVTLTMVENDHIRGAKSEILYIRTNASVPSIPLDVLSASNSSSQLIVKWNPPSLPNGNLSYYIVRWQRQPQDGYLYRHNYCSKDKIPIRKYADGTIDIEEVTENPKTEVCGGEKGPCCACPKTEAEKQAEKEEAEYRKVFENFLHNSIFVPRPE
Sequence of Insulin-like growth factor 1 receptor (Homo sapiens) (P08069 741-1367 limits assumed): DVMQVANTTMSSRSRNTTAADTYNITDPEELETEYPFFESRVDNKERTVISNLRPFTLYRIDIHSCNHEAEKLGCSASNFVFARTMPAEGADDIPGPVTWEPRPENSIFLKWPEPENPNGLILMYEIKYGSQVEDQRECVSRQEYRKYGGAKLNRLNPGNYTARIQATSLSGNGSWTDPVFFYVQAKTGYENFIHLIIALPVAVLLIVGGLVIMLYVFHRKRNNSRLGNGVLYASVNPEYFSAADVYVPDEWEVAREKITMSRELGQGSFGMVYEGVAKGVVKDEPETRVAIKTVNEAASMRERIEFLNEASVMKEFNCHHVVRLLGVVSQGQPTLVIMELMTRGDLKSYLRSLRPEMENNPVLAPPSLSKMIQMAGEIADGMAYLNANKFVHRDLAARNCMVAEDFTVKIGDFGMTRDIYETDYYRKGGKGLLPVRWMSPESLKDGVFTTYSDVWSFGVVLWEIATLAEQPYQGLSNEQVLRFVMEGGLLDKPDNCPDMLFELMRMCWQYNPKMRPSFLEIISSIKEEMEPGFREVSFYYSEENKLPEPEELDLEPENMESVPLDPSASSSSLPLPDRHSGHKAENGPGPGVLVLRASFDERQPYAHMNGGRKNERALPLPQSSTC

[9] = target: Insulin-like growth factor 1 receptor (Homo sapiens) (UniProt P08069); conditions: at 10 µM
[10] = target: T2, Protein kinase C zeta type (Homo sapiens) (UniProt Q05513); conditions: at 10 µM
T2 sequence (whole entry): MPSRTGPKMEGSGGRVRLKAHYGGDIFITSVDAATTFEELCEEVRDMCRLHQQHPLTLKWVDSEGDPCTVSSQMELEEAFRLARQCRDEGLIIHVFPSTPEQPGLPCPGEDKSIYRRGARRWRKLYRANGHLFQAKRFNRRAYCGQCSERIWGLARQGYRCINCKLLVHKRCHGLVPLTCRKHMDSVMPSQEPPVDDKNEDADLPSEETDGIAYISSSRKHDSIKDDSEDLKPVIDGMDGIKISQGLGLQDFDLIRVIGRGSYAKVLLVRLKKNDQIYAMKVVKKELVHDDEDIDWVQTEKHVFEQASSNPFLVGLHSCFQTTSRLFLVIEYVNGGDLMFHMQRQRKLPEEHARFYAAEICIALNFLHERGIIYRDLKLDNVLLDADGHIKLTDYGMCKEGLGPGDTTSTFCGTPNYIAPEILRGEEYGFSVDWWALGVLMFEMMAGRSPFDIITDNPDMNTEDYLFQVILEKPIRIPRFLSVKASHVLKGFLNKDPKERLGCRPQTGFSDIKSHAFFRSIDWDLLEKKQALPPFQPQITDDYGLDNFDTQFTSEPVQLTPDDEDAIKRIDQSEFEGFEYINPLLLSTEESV

Sequence of Homeodomain-interacting protein kinase 3 (Homo sapiens) (Q9H422 whole entry, looked up): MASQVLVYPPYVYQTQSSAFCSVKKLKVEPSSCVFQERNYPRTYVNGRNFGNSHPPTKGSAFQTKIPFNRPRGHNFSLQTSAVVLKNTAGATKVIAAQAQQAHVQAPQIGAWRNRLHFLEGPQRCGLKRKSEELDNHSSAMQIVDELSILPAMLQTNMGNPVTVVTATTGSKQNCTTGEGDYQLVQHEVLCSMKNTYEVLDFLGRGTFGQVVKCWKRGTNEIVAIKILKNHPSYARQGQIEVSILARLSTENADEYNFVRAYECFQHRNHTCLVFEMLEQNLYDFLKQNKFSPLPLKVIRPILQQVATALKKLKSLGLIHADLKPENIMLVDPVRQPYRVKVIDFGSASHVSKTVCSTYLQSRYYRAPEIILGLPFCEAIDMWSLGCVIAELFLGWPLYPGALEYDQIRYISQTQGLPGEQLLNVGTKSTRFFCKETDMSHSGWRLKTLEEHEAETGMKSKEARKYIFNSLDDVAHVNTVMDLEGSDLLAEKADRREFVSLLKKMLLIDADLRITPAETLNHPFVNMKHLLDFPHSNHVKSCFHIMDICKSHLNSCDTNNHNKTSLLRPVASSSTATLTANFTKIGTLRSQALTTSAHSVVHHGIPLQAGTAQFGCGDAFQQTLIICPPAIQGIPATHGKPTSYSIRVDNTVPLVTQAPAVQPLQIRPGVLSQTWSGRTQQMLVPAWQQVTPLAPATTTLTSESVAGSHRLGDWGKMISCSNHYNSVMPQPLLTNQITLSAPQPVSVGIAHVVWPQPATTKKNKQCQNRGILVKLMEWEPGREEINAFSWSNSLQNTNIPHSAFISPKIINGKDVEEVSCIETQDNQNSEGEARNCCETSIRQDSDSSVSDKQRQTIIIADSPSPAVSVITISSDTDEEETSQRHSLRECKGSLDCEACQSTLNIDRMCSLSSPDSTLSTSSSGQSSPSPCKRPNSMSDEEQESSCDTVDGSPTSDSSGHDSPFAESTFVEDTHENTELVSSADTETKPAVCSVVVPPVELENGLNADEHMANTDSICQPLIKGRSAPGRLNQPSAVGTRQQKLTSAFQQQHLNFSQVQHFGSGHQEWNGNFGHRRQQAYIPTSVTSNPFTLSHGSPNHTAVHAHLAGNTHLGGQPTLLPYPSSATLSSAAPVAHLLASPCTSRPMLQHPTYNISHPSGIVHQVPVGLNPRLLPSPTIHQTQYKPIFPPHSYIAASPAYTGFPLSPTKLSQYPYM

Compound	residual activity [1] [%]	residual activity [2] [%]	residual activity [3] [%]	residual activity [4] [%]	residual activity [5] [%]	residual activity [6] [%]	residual activity [7] [%]	residual activity [8] [%]	residual activity [9] [%]	residual activity [10] [%]
Oc1c2ccccc2c2c3c(cccc13)N=N2	19	10	-1	57	27	80	83	91	105	106
Cc1cc2ncc(-c3ccccc3)nc2cc1C	107	87	83	68	55	105	99	131	144	104
Oc1ccc(Nc2nc(-c3ccc(Cl)cc3)cs2)cc1	85	88	84	89	69	97	86	120	101	87
O=C1Nc2cc(Br)ccc2/C1=C1/Nc2ccccc2/C1=N\O	88	68	49	6	1	1	2	112	127	99
COc1ccc(CNc2nc(N(CCO)CCO)nc3c2ncn3C(C)C)cc1	98	104	101	62	56	102	91	90	129	95
Cn1cc(/C=C2\C(=O)Nc3ccc(S(N)(=O)=O)cc32)c2ccccc21	32	101	50	26	5	56	47	118	114	109
Cc1ccc(NC2=CC(=O)c3sc(C)nc3C2=O)cc1	97	105	116	85	74	103	99	75	116	102
CO[C@H]1C[C@@H]2CC[C@@H](C)[C@@](O)(O2)C(=O)C(=O)N2CCCC[C@H]2C(=O)O[C@H]([C@H](C)C[C@@H]2CC[C@@H](O)[C@H](OC)C2)CC(=O)[C@H](C)/C=C(\C)[C@@H](O)[C@@H](OC)C(=O)[C@H](C)C[C@H](C)/C=C/C=C/C=C/1C	110	86	106	73	81	99	87	123	112	112
CC(C)n1cnc2c(NCc3ccccc3)nc(NCCCO)nc21	106	101	95	81	70	84	81	78	103	107
c1ccc(-c2n[nH]cc2-c2ccnc3ccccc23)nc1	98	71	49	86	72	100	69	131	133	123
O=C(Nc1cccc(Nc2nccc(Nc3cccc(C(F)(F)F)c3)n2)c1)C1CC1	103	71	32	42	7	78	78	51	6	116
Oc1n[nH]c2nnc(-c3c(-c4ccccc4)nn4ccccc34)cc12	97	114	106	75	67	92	80	67	37	104
O=C1NC(=O)c2cc(Nc3ccc(F)cc3)c(Nc3ccc(F)cc3)cc21	99	103	41	63	21	87	49	102	108	101
Cc1nc(-c2ccccc2)c(-c2ccncc2)o1	103	94	35	24	20	96	91	94	128	112
Oc1ccc(-c2nc(-c3ccc(F)cc3)c(-c3ccncc3)[nH]2)cc1	105	55	10	59	24	98	45	113	141	92
Nc1n[nH]c2nnc(-c3c(-c4ccccc4)nn4ccccc34)cc12	93	128	85	76	40	87	40	85	78	93
O=C1NC(=O)/C(=C\c2ccc3nccnc3c2)S1	7	27	3	76	57	105	90	147	114	108

Compound	residual activity [1] [%]	residual activity [2] [%]	residual activity [3] [%]	residual activity [4] [%]	residual activity [5] [%]	residual activity [6] [%]	residual activity [7] [%]	residual activity [8] [%]	residual activity [9] [%]	residual activity [10] [%]
O=C1Nc2ccccc2/C1=C1/Nc2ccccc2/C1=N\OCCC(O)CO (stereo not given)	56	13	11	4	0	8	7	25	2	104
Cc1ccc(S(=O)(=O)/C=C/C#N)cc1	98	94	102	87	82	98	97	75	107	96
NC(=O)c1ccc2[nH]c(-c3ccc(Oc4ccc(Cl)cc4)cc3)nc2c1	98	89	96	72	60	96	89	140	98	100
COc1cccc(-c2cc(=O)c3ccccc3o2)c1N	98	118	81	88	87	106	105	91	127	105
CC#CC(=O)Nc1cc2c(Nc3ccc(F)c(Cl)c3)ncnc2cn1	95	119	98	85	88	95	88	147	86	103
COc1ccc(OC)c2c(=S)c3ccccc3[nH]c12	73	114	56	85	70	101	95	103	136	86
COc1cc2ncnc(Nc3ccc(O)c(Br)c3)c2cc1OC	92	65	24	32	4	29	7	71	73	95
O=C1NC(=O)/C(=C/c2ccc3c(c2)OC(F)(F)O3)S1	88	78	67	60	46	115	94	98	130	111
O=C(Nc1cccc(Nc2cc(Nc3cccc(C(F)(F)F)c3)ncn2)c1)C1CC1	102	110	82	96	52	98	83	141	115	87
O=C1NC(=O)c2c1c1c3ccccc3[nH]c1c1[nH]c3cc(Br)ccc3c21	89	99	72	69	56	97	78	87	91	88
CNc1cc2c(Nc3cccc(Br)c3)ncnc2cn1	96	109	53	68	30	62	50	118	109	118
COc1ccc(C(=O)Nc2sc3c(c2C(N)=O)CCCC3)cc1OC	97	109	93	66	70	95	94	115	74	109
CCC(=O)Nc1ccc2ncnc(Nc3cccc(Br)c3)c2c1	99	109	62	82	45	86	66	132	116	119
CC(C)n1cnc2/c(=N/c3cccc(Cl)c3)nc(NCCO)[nH]c21	83	80	58	41	13	57	13	103	105	102
O=c1cc(-c2cccc3c2Sc2ccccc2S3)oc(N2CCOCC2)c1	104	94	98	96	82	101	100	100	113	100
O=[N+]([O-])c1ccc(-c2nc(-c3ccc(F)cc3)c(-c3ccncc3)[nH]2)cc1	109	86	77	77	29	97	97	114	141	103
